In all, about 2,000 compounds were measured (“B-score”: median about -0.0024, highest 2% from about 4 on). Only a selection was taken, and the highest values are over-represented in it overall.
What follows are compounds tested on Balamuthia mandrillaris (ATCC PRA-291) trophozoites, axenic culture (assay: primary screen, b score). Settings: 20 µM.
Summary of the method: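 Trophozoites (3,000/well) in axenic medium exposed to library drugs at 20 µM in 0.2% DMSO for 72 h; viability by CellTiter Glo luminescence at 2, 4 and 8 h. Controls: vehicle and freeze-thaw amoeba lysate; B-score corrects row, column and edge effects.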

Compound	B-score
Cc1cc(C(C)(C)C)c(O)c(C(C)(C)C)c1	-0.212
Nc1nc(=O)n([C@@H]2CS[C@H](CO)O2)cc1F	-0.911
CNC(=O)c1c(I)c(NC(C)=O)c(I)c(C(=O)O)c1I	0.108
CO[C@H](C(=O)[C@@H](O)[C@@H](C)O)[C@@H]1Cc2cc3cc(O[C@H]4C[C@@H](O[C@H]5C[C@@H](O)[C@H](O)[C@@H](C)O5)[C@H](O)[C@@H](C)O4)c(C)c(O)c3c(O)c2C(=O)[C@H]1O[C@H]1C[C@@H](O[C@H]2C[C@@H](O[C@H]3C[C@](C)(O)[C@H](O)[C@@H](C)O3)[C@@H](O)[C@@H](C)O2)[C@H](O)[C@@H](C)O1	8.18
CC(=O)O[C@@]12CO[C@@H]1C[C@H](O)[C@@]1(C)C(=O)[C@H](O)C3=C(C)[C@@H](OC(=O)[C@H](O)[C@@H](NC(=O)OC(C)(C)C)c4ccccc4)C[C@@](O)([C@@H](OC(=O)c4ccccc4)C12)C3(C)C (some centres unmarked)	-2.24
CCN1CCCC(OC(=O)C(c2ccccc2)c2ccccc2)C1 (centres unmarked)	0.874
CC(C)(C)c1ccc(C(O)CCCN2CCC(C(O)(c3ccccc3)c3ccccc3)CC2)cc1 (centres unmarked)	-2.26
Oc1ccnc(O)n1	1.41
CC(C)n1c(/C=C/[C@@H](O)C[C@@H](O)CC(=O)O)c(-c2ccc(F)cc2)c2ccccc21 [255968-L2]	3.74
CC(C)c1c(C(=O)Nc2ccccc2)c(-c2ccccc2)c(-c2ccc(F)cc2)n1CC[C@@H](O)C[C@@H](O)CC(=O)O	6.68
CC(C)n1c(/C=C/[C@@H](O)C[C@@H](O)CC(=O)O)c(-c2ccc(F)cc2)c2ccccc21 [255968-L3]	-0.277
CCC(=O)O[C@]1(C(=O)CCl)[C@@H](C)C[C@H]2[C@@H]3CCC4=CC(=O)C=C[C@]4(C)[C@@]3(F)[C@@H](O)C[C@@]21C [285821-L1]	-1.34
Cc1ccccc1N1CCN(CCc2nnc3n2CCCC3)CC1	2.29
COC(=O)N/N=C/c1c[n+]([O-])c2ccccc2[n+]1[O-]	2.88
O=C1CCc2ccc(OCCCCN3CCN(c4cccc(Cl)c4Cl)CC3)cc2N1 [756864-L1]	1.99
CCOC(=O)/C=C(C)/C=C/C=C(C)/C=C/c1c(C)cc(OC)c(C)c1C	-0.469
C[N+](C)(C)CCCCCC[N+](C)(C)C	-0.576
CCCCCCCCCCCCCCCC[N+](C)(C)C	10
C[N+](C)(C)CCCCCCCCCC[N+](C)(C)C	0.626
CC1(C)NC(=O)N(c2ccc([N+](=O)[O-])c(C(F)(F)F)c2)C1=O [131481-L4]	0.0858
